Records with an inconclusive call do not appear. The source made the active and inactive calls.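 Rule for the calls, unless noted: active = normalized viability below 100% at a tested concentration; inactive = the rest.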
How the values were obtained:
[1] = viability loss in pontine glioma line – cell-based, SU-DIPG-XVII, MIPE5.0, CellTiter-Glo, qHTS, dose response (AID 1347060; cut-off not given, nearly all actives have AC50 up to about 26 µM;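 note: cells exposed to compound for 48 hours before viability readout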); settings: CellTiter-Glo ATP luminescence
[2] = viability loss in pontine glioma line – cell-based, SU-DIPG-XIII, MIPE4.0, CellTiter-Glo, qHTS, dose response (AID 1347061; cut-off not given, nearly all actives have AC50 up to about 37 µM;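 note: cells exposed to compound for 48 hours before readout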); settings: CellTiter-Glo ATP luminescence
[3] = viability loss in pontine glioma line – cell-based, JHH-DIPG-1, MIPE4.0, CellTiter-Glo, qHTS, dose response (AID 1347062; cut-off not given, nearly all actives have AC50 up to about 27 µM;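 note: cells exposed to compound for two days before readout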); settings: JHH-DIPG-1 viability, CellTiter-Glo ATP luminescence
[4] = viability loss in pontine glioma line – cell-based, SU-DIPG-IV, MIPE4.0, CellTiter-Glo, qHTS, dose response (AID 1347063; cut-off not given, nearly all actives have AC50 up to about 30 µM;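 note: compound exposure lasted 48 hours before the viability readout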); settings: CellTiter-Glo ATP luminescence
[5] = viability loss in pontine glioma line – cell-based, SU-DIPG-XIII, MIPE5.0, CellTiter-Glo, qHTS, dose response (AID 1347064; cut-off not given, nearly all actives have AC50 up to about 23 µM;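 note: cells exposed to compound for 48 hours before the viability read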); settings: CellTiter-Glo ATP luminescence
[6] = viability loss in pontine glioma line – cell-based, SU-DIPG-XXV, MIPE5.0, CellTiter-Glo, qHTS, dose response (AID 1347065; cut-off not given, nearly all actives have AC50 up to about 26 µM;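 note: cells exposed to compound for 48 hours before ATP readout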); settings: CellTiter-Glo ATP luminescence
[7] = growth inhibition of DIPG cells – cell-based, MIPE4.0 library, CellTiter-Glo luminescence, qHTS (AID 1347066; cut-off not given, nearly all actives have AC50 up to about 30 µM;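 note: cells exposed to compound for 48 hours before readout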); settings: SU-DIPG-VI viability, CellTiter-Glo ATP luminescence
[8] = JHH-DIPG-1 glioma cell viability, MIPE5.0 library, CellTiter-Glo luminescence, qHTS (AID 1347067; cut-off not given, nearly all actives have AC50 up to about 26 µM;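 note: cells exposed to compound for 48 hours before readout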); settings: JHH-DIPG-1 glioma viability, CellTiter-Glo ATP luminescence
[9] = growth inhibition of DIPG cells – cell-based, MIPE5.0 library, qHTS (AID 1347068; cut-off not given, nearly all actives have IC50 up to about 30 µM;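 note: cells exposed to compound for 48 hours before viability readout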); settings: SU-DIPG-XXV viability
[10] = compounds altering HSF1 focus formation in cells – imaging, Selleck Cancer Library (AID 1347162; in the data active = plate-normalised HSF1 focus index below about 0.46); settings: human cells, HSF1 nuclear foci imaging, at 10 µM; SSMD: measured here: HSF1 foci SSMD mean; cell count: measured here: cell number; plate-normalised HSF1 focus index: stronger effect = lower value
[11] = drug combination growth inhibition, ovarian cancer – cell-based, oncology-focused library, rucaparib conditional, profiling panel (AID 1508598); settings: patient-derived ovarian cancer cells, CellTiter-Glo viability, 144 h, stronger effect = lower value
[12] = viability loss with induced miR-34 in A549 – imaging, A549 dox-inducible miR-34, nuclei and caspase counts, primary screen (AID 1347080;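 active = compounds whose cell count with miR-34 switched on is under 0.7 times the count with it off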); settings: A549 miR-34 inducible, Hoechst nuclei count, 48 h
[13] = MELAS cybrid and Rieske KO viability enhancers – cell-based, MELAS cybrids, Rieske KO mouse fibroblasts, CellTiter-Glo, primary screen (AID 1508586;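 active = mean z-score across replicates of 1.96 or higher in either the MELAS or the Rieske mutant cell line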;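 note: z relative to plate mean and SD of compound and empty wells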); settings: low glucose
[14] = at 0.000305 µM, OCI-C5x cells, with rucaparib 10 µM, 100% = cells with rucaparib alone
[15] = at 0.000305 µM, OCI-C5x cells, without rucaparib
[16] = at 0.000305 µM, OCI-P5x cells, with rucaparib 20 µM, 100% = cells with rucaparib alone
[17] = at 0.000305 µM, OCI-P5x cells, without rucaparib
[18] = at 0.00122 µM, OCI-C5x cells, with rucaparib 10 µM, 100% = cells with rucaparib alone
[19] = at 0.00122 µM, OCI-C5x cells, without rucaparib
[20] = at 0.00122 µM, OCI-P5x cells, with rucaparib 20 µM, 100% = cells with rucaparib alone
[21] = at 0.00122 µM, OCI-P5x cells, without rucaparib
[22] = at 0.00488 µM, OCI-C5x cells, with rucaparib 10 µM, 100% = cells with rucaparib alone
[23] = at 0.00488 µM, OCI-C5x cells, without rucaparib
[24] = at 0.00488 µM, OCI-P5x cells, with rucaparib 20 µM, 100% = cells with rucaparib alone
[25] = at 0.00488 µM, OCI-P5x cells, without rucaparib
[26] = at 0.0195 µM, OCI-C5x cells, with rucaparib 10 µM, 100% = cells with rucaparib alone
[27] = at 0.0195 µM, OCI-C5x cells, without rucaparib
[28] = at 0.0195 µM, OCI-P5x cells, with rucaparib 20 µM, 100% = cells with rucaparib alone
[29] = at 0.0195 µM, OCI-P5x cells, without rucaparib
[30] = at 0.0781 µM, OCI-C5x cells, with rucaparib 10 µM, 100% = cells with rucaparib alone
[31] = at 0.0781 µM, OCI-C5x cells, without rucaparib
[32] = at 0.0781 µM, OCI-P5x cells, with rucaparib 20 µM, 100% = cells with rucaparib alone
[33] = at 0.0781 µM, OCI-P5x cells, without rucaparib
[34] = at 0.313 µM, OCI-C5x cells, with rucaparib 10 µM, 100% = cells with rucaparib alone
[35] = at 0.313 µM, OCI-C5x cells, without rucaparib
[36] = at 0.313 µM, OCI-P5x cells, with rucaparib 20 µM, 100% = cells with rucaparib alone
[37] = at 0.313 µM, OCI-P5x cells, without rucaparib
[38] = at 1.25 µM, OCI-C5x cells, with rucaparib 10 µM, 100% = cells with rucaparib alone
[39] = at 1.25 µM, OCI-C5x cells, without rucaparib
[40] = at 1.25 µM, OCI-P5x cells, with rucaparib 20 µM, 100% = cells with rucaparib alone
[41] = at 1.25 µM, OCI-P5x cells, without rucaparib
[42] = at 5 µM, OCI-C5x cells, with rucaparib 10 µM, 100% = cells with rucaparib alone
[43] = at 5 µM, OCI-C5x cells, without rucaparib
[44] = at 5 µM, OCI-P5x cells, with rucaparib 20 µM, 100% = cells with rucaparib alone
[45] = at 5 µM, OCI-P5x cells, without rucaparib

CCC[C@H](NC(=O)/C(C#N)=C/c1cccc(Br)n1)c1ccccc1
inactive: viability [11, 14] 119% | viability [11, 15] 122% | viability [11, 17] 113% | viability [11, 18] 114% | viability [11, 19] 137% | viability [11, 21] 111% | viability [11, 22] 121% | viability [11, 23] 137% | viability [11, 25] 114% | viability [11, 26] 111% | viability [11, 27] 135% | viability [11, 28] 104% | viability [11, 29] 110% | viability [11, 30] 108% | viability [11, 31] 128% | viability [11, 32] 104% | viability [11, 33] 128% | viability [11, 34] 126% | viability [11, 35] 134% | viability [11, 36] 102% | viability [11, 37] 123% | viability [11, 38] 106% | viability [11, 39] 141% | viability [11, 41] 111% | viability [11, 43] 102%
6540: cell count [10]
active: AC50 [1] 3.32 µM | AC50 [2] 26.4 µM | AC50 [3] 3.32 µM | AC50 [4] 2.35 µM | AC50 [5] 3.32 µM | AC50 [6] 2.63 µM | AC50 [7] 9.35 µM | AC50 [8] 4.68 µM | IC50 [9] 16.6 µM | plate-normalised HSF1 focus index [10] 0.0433 | viability [11, 16] 94.8% | viability [11, 20] 95.1% | viability [11, 24] 98.7% | viability [11, 40] 46.8% | viability [11, 42] 8.18% | viability [11, 44] 2.03% | viability [11, 45] 8.95%
-18.6: SSMD [10]

Nc1cc(C(F)(F)F)c(-c2cc(N3CCOCC3)nc(N3CCOCC3)n2)cn1
1500: cell count ([12]; measured here: total cells with miR-34 induction, stronger effect = lower value)
-2.21: z-score ([13]; Rieske KO mouse fibroblast survival, CellTiter-Glo 72 h)
1.1: fold change ([12]; measured here: relative caspase fold change +Dox/-Dox)
1810: cell count ([12]; measured here: total cells without miR-34 induction)
inactive: fold change ([12]; stronger effect = lower value, cell number ratio, induced over uninduced) 0.829 | plate-normalised HSF1 focus index [10] 0.897 | viability [11, 14] 103% | viability [11, 15] 125% | viability [11, 16] 104% | viability [11, 17] 106% | viability [11, 18] 103% | viability [11, 19] 120% | viability [11, 21] 114% | viability [11, 22] 112% | viability [11, 23] 141% | viability [11, 24] 103% | viability [11, 25] 107% | viability [11, 26] 104% | viability [11, 27] 117% | viability [11, 28] 100% | viability [11, 29] 110% | viability [11, 30] 120% | viability [11, 31] 121% | viability [11, 32] 104% | viability [11, 33] 102% | viability [11, 35] 124%
active: AC50 [1] 2.95 µM | AC50 [2] 6.62 µM | AC50 [3] 2.09 µM | AC50 [4] 0.332 µM | AC50 [5] 2.95 µM | AC50 [6] 0.934 µM | AC50 [7] 1.48 µM | AC50 [8] 1.48 µM | IC50 [9] 3.72 µM | z-score ([13]; MELAS cybrid survival, CellTiter-Glo 48 h, stronger effect = higher value) 2.94 | viability [11, 20] 98.2% | viability [11, 34] 93.6% | viability [11, 36] 87.5% | viability [11, 37] 92.9% | viability [11, 38] 71.8% | viability [11, 39] 80.8% | viability [11, 40] 69.7% | viability [11, 41] 51.3% | viability [11, 42] 31.4% | viability [11, 43] 25.1% | viability [11, 44] 26.6% | viability [11, 45] 12.2%
7440: cell count [10]
-2.85: SSMD [10]
